The text below walks through data of PubChem BioAssay.

Calls of active or inactive are those of the source. Unless noted, no rule for the calls is given here.

The subject of assay [1] is Wnt5a (protein binding on small-molecule microarray). Description: Wnt5a binders on small-molecule microarray, primary screen, biophysical, 635/667 nm fluorescence (AID 1142).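 Also: fluorescence read at 667 nm with signal to noise per printed feature.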 Particulars: 635 nm fluorescence, higher = more signal.
Assay [2] can be described thus: cell viability in Huh7 cells, primary screen, cytotoxicity control for HCV replication inhibitor project, CellTiter-Glo luminescence, basal, 48 h (AID 1143).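 Also: Huh7 hepatoma cells carrying a hepatitis C replication reporter with no stimulus; test concentration not given here.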 Particulars: Huh7 HCV replicon, higher = more signal, called active from +8 up or from −8 down.
Assay [3] can be described thus: P. aeruginosa biofilm formation inhibitors, primary screen, PAO1 strain, BacTiter-Glo luminescence, LB-PBS (AID 1144). The following applies: 12 h, higher = more signal.
Assay [4] can be described thus: CREB reporter modulators without forskolin, primary screen, cell-based, PC12, CRE-LacZ reporter, unstimulated (AID 1145). The following applies: no forskolin, luminescence, 4.5 h, higher = more signal, called active from +8 up or from −8 down.
The nature of assay [5]: CREB reporter modulators under forskolin, primary screen, cell-based, PC12, CRE-LacZ reporter, forskolin-stimulated (AID 1146).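 Also: PC12 cells with 6xCRE LacZ reporter stimulated by forskolin 10 µM; beta-galactosidase reporter signal reflecting CREB driven transcription.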 Particulars: luminescence, 4.5 h, higher = more signal, called active from +8 up or from −8 down.
Assay [6] addresses Streptavidin (Streptomyces avidinii) (UniProt P22629). Description: streptavidin binders on small-molecule microarray, primary screen, artefact control for SMM compound annotation, biophysical, 635/667 nm fluorescence (AID 1147).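 Also: signal reflects streptavidin binding to arrayed compounds as a control protein.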 The following applies: streptavidin binding, higher = more signal.
Assay [7] can be described thus: small-molecule binders of probe aInhba, primary screen, biochemical, small-molecule microarray, 635/667 nm fluorescence (AID 1148).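 Also: score merges 667nm spot fluorescence with signal-to-noise for antibody binding to printed compounds.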 The following applies: higher = more signal.
The target in assay [8] is Torsin-1A (Homo sapiens) (UniProt O14656). Description: torsin A binders from cell lysate, primary screen, small-molecule microarray, wild-type, 635/667 nm (AID 1149). Particulars: COS7 hTOR1A-WT lysate, 635 nm fluorescence, higher = more signal.
Torsin-1A (Homo sapiens), sequence (O14656 whole entry, looked up): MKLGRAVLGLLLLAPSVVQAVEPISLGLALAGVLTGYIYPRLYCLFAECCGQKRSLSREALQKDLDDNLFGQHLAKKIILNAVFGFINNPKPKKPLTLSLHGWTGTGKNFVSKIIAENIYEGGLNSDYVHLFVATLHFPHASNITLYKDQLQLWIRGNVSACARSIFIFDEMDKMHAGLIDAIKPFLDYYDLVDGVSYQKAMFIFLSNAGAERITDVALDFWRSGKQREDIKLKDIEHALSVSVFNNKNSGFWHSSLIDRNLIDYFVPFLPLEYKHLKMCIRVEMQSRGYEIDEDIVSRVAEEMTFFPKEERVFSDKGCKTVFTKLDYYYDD
Assay [9] shares this target. Description: small-molecule binders of mutant TOR1A in lysate, primary screen, cell lysate, small-molecule microarray, COS7 lysate, 635/667 nm fluorescence (AID 1150).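 Also: score pools 667 nm emission and signal to noise measuring lysate protein binding.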 The following applies: COS7 hTOR1A mutant lysate, 635 nm fluorescence, higher = more signal.
The subject of assay [10] is Sonic hedgehog protein (Shh). Description: small-molecule binders of Shh protein, primary screen, biochemical, small-molecule microarray, 635/667 nm fluorescence (AID 1151).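 Also: Shh protein binding to compounds spotted on small-molecule microarray slides; score combines spot fluorescence intensity with signal-to-noise across triplicate slides.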 The following applies: small-molecule microarray binding, 635 nm fluorescence; higher = more signal.
Assay [11] in a line: E. coli DRC41 culture turbidity changes, primary screen, E. coli filamentation inducer project, strain DRC41, OD650, 48 h (AID 1152).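 Also: E. coli MC1000 strain DRC41 lacking acrAB efflux pump and sulA.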 The following applies: E. coli DRC41 (acrAB sulA), higher = more signal, called active from +8 up or from −8 down.
The nature of assay [12]: small-molecule binders of probe aLefty1, primary screen, biochemical, small-molecule microarray, 635/667 nm fluorescence (AID 1153).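 Also: score merges spot fluorescence with signal-to-noise ratio from the scanned slide images.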 Particulars: higher = more signal.
Assay [13] can be described thus: PSAC antagonists in infected red cells, primary screen, cell-based, P. falciparum Indochina, OD700, 1 h (AID 1154). The following applies: P. falciparum Indochina infected RBC osmotic lysis, higher = more signal, called active from +8 up or from −8 down.
The nature of assay [14]: PSAC antagonists in infected red cells, primary screen, cell-based, P. falciparum Indochina, OD700, 2 h (AID 1155).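 Also: lysis reports solute entry through the parasite surface anion channel PSAC; channel blockers reduce lysis of infected cells.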 The following applies: P. falciparum Indochina infected erythrocytes, osmotic lysis OD700; higher = more signal, called active from +8 up or from −8 down.
A short description of assay [15]: osmotic lysis modulators in infected erythrocytes, primary screen, PSAC antagonist project, cell-based, P. falciparum Indochina, OD700, 3 h (AID 1156). The following applies: higher = more signal, called active from +8 up or from −8 down.
Assay [16] can be described thus: PSAC antagonists in infected red cells, primary screen, cell-based, P. falciparum Indochina, OD700, 18 h (AID 1157). Particulars: P. falciparum Indochina infected erythrocytes, osmotic lysis OD700, 18 h; higher = more signal, called active from +8 up or from −8 down.
Assay [17] can be described thus: modulators of S6 phosphorylation in cells, primary screen, cell-based, A549, cytoblot, luminescence, serum-stimulated (AID 1158).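 Also: serum-stimulated A549 lung adenocarcinoma cells; signal is phosphorylated S6 detected by cytoblot immunostaining with HRP secondary.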 The following applies: A549 phospho-S6 cytoblot, 5 h, higher = more signal.
The target of assay [18] is NADPH oxidase 2 (Homo sapiens) (UniProt P04839). As to the kind of experiment: NOX2-dependent H2O2 signal modulators, primary screen, NOX inhibitor project, cell-based, HEK293-NOX2, PMA-stimulated, Amplex Red fluorescence (AID 1159). Also: test concentration not given here. Particulars: 45 min, higher = more signal, called active from +8 up or from −8 down.
NADPH oxidase 2 (Homo sapiens), sequence (P04839 whole entry, looked up): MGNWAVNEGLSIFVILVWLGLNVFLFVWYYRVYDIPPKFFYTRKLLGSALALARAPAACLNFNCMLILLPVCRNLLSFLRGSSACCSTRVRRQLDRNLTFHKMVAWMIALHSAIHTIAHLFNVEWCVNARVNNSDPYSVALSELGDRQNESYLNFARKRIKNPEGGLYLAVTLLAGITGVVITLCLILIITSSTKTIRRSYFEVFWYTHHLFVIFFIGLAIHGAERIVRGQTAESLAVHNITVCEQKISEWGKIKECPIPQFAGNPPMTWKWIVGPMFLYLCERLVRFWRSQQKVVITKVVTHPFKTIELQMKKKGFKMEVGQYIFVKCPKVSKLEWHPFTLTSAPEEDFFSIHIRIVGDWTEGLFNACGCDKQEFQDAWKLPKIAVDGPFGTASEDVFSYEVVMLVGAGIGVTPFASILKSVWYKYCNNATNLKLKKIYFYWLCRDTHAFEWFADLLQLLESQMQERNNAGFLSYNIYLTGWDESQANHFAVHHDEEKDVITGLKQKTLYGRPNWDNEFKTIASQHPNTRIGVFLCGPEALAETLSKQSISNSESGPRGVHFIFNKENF
Assay [19] concerns the target NADPH oxidase 4 (Homo sapiens) (UniProt Q9NPH5). Description: NOX4-dependent H2O2 signal modulators, primary screen, NOX inhibitor project, cell-based, HEK293-NOX4, tetracycline-induced, Amplex Red fluorescence (AID 1160). Particulars: 45 min, higher = more signal, called active from +8 up or from −8 down.
Assay [20] deals with NADPH oxidase 5 (Homo sapiens) (UniProt Q96PH1). Description: NOX5-dependent H2O2 signal modulators, primary screen, NOX inhibitor project, cell-based, HEK293-NOX5, Amplex Red fluorescence (AID 1161). The following applies: HEK293-NOX5, ionomycin, 45 min, higher = more signal.
NADPH oxidase 5 (Homo sapiens), sequence (Q96PH1 whole entry, looked up): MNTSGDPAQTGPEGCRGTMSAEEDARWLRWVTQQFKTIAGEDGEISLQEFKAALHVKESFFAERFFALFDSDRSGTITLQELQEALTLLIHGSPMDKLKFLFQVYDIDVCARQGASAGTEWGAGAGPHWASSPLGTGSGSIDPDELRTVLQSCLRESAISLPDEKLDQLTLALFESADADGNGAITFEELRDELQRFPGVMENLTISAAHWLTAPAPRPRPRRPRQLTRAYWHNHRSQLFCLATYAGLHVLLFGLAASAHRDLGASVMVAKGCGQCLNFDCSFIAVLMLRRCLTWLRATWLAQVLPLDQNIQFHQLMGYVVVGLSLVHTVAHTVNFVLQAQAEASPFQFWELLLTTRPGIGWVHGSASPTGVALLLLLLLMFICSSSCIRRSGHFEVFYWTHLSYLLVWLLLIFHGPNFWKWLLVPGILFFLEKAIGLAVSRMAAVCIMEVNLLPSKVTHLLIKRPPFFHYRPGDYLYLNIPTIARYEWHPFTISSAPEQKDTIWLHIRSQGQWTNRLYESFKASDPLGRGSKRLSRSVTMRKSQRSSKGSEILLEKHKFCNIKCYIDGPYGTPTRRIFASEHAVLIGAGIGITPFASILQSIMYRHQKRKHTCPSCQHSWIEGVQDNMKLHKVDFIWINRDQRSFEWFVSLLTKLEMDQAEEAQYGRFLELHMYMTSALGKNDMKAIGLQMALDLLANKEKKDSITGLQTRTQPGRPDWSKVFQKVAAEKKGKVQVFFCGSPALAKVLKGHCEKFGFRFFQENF

NADPH oxidase 4 (Homo sapiens), sequence (Q9NPH5 whole entry, looked up): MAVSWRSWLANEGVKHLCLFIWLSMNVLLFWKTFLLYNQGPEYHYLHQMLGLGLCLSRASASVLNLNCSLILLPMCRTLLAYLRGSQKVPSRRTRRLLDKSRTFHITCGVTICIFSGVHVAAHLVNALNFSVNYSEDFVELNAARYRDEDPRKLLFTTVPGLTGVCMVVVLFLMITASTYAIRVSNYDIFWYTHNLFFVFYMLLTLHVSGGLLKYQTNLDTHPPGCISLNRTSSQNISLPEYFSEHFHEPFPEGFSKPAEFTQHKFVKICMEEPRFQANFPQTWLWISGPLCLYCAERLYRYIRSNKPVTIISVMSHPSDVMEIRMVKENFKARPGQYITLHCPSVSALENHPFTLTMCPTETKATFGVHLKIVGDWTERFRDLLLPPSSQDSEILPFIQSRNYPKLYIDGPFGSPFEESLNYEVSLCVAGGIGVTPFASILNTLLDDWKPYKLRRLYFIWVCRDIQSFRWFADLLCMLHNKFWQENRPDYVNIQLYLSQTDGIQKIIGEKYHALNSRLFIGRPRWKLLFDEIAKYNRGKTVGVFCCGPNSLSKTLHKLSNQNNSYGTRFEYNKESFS
Streptavidin (Streptomyces avidinii), sequence (P22629 whole entry, looked up): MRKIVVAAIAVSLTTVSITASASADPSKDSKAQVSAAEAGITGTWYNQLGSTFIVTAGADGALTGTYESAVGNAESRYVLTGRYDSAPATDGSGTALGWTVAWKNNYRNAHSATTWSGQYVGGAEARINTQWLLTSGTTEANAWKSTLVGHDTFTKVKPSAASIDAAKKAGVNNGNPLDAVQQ

Turning to `CCOc1cc(C(O)C2C=CC3C(=O)N(c4ccccc4)C(=O)C3N2Nc2ccccc2F)ccc1O` (stereo not given), the composite z-score in assay [1] is 0.482; in assay [6] it was 0.376; in [7], 0.75; with Torsin-1A (Homo sapiens) [8] it was -0.166; in the assay with Torsin-1A (Homo sapiens) [9] it was 0.407; in [10], -0.663. The same compound displayed a composite z-score in [12] of 0.875. The z-score was 0.777 (inactive) in assay [2]; -0.545 (inactive) in assay [3]; 0.815 (inactive) in [4]; 0.63 (inactive) in assay [5]; -0.469 (inactive) in assay [11]; 6.56 (inactive) in assay [13]. Also, the z-score in [14] was 1.27 (inactive); in assay [15], -0.0788 (inactive); in [16], 0.926 (inactive); in [17], -0.824; in assay [18] it was -2.32 (inactive); in assay [19], -4.37 (inactive). This compound came in with a z-score in assay [20] of -4.13.

On to `C=C(C)[C@@H]1CC=C(C(O)C2C=CC3C(=O)N(C)C(=O)C3N2Nc2ccc([N+](=O)[O-])cc2[N+](=O)[O-])CC1` (stereo not given in full), for which the composite z-score in assay [1] was 0.291; in assay [6], 0.707; in [7], -0.0762; with Torsin-1A (Homo sapiens) [8], 0.414; with Torsin-1A (Homo sapiens) [9], 1.14; in assay [10] it was 0.413. In addition, the composite z-score in assay [12] stood at 0.807. Moreover, the z-score is -0.181 (inactive) in [2]; 0.0728 (inactive) in [3]; 2.16 (inactive) in [4]; 0.386 (inactive) in assay [5]; -1.03 (inactive) in assay [11]; 22.8 (active) in assay [13]. In addition, the z-score is 6.33 (inactive) in assay [14]; 0.0383 (inactive) in assay [15]; 1.46 (inactive) in assay [16]; -1.42 in assay [17]; -0.188 (inactive) in [18]; 0.811 (inactive) in [19]. In assay [20], this compound had a z-score of 2.85.

As to `CC1CC/C=C\[C@H]2OC34C=CCN(Cc5ccccc5)C(=O)[C@H]3N(CCCCCCO)C(=O)[C@@H]4C2C(=O)O1` (stereo not given in full), the composite z-score is -0.523 in assay [1]; -0.871 in [6]; -0.206 in assay [7]; 1.4 with Torsin-1A (Homo sapiens) [8]; -0.549 with Torsin-1A (Homo sapiens) [9]; 0.06 in assay [10]. In assay [12], this compound registered a composite z-score of 0.0249. Moreover, the z-score in [2] is -0.649 (inactive); in assay [3], 2.79 (inactive); in assay [4], 0.329 (inactive); in [5] it was 0.138 (inactive); in assay [11], 0.528 (inactive); in assay [13] it was -0.107 (inactive). Moreover, the z-score in [14] was 0.179 (inactive); in assay [15], 0.731 (inactive); in assay [16], 0.111 (inactive); in assay [17] it was 1.98; in assay [18], 1.71 (inactive); in assay [19], 0.185 (inactive). Also, the z-score in assay [20] was determined as 2.2.

For the compound `Cc1ccc(S[C@]2(C(=O)NCCCN(C)C)CC(=O)N(C3Cc4ccccc4C3)[C@@H]2c2ccc(CO)cc2I)cc1`, the composite z-score in assay [1] is -0.283; in assay [6], 0.372; in assay [7], -0.182; with Torsin-1A (Homo sapiens) [8], -1.5; with Torsin-1A (Homo sapiens) [9] it was -1.04; in assay [10], -0.348. In assay [12], this compound returned a composite z-score of -0.0882. The z-score is -1.5 (inactive) in assay [2]; 0.505 (inactive) in assay [3]; 0.155 (inactive) in assay [4]; 2.5 (inactive) in assay [5]; -0.759 (inactive) in [11]; 4.32 (inactive) in assay [13]. Moreover, the z-score in assay [14] was 0.903 (inactive); in [15], 0.925 (inactive); in assay [16], 0.352 (inactive); in assay [17], -0.0249; in [18] it was 0.914 (inactive); in assay [19], -1.12 (inactive). Further, the z-score in [20] worked out at 2.56.
